# Measurements as given in PubChem BioAssay (Tox21).
# “And” between values parts separate entries of the source, which are not always exact repeats. Identical values can stand only once. Results filed as inconclusive are left out. Entries that show only a call come without a potency. Some structures have more than one record in an assay (separate samples or runs), and their calls can disagree. The source made the active and inactive calls. Unless noted, calls come from the whole dose curve; as a rule, active = well fitted curve in the direction sought with a large enough effect in the repeat runs; inconclusive = weak or mixed curves; inactive = no such curve, though single readings can be large; an effect the other way counts as inactive or inconclusive.
# Assays:
# [1] = qHTS assay to identify small molecule agonists of the androgen receptor (AR) signaling pathway in the presence of an antagonist - cell viability counter screen (AID 1259379); note: nearly all actives have a fitted effect of over 25% in size; note: potency is the fitted concentration of half-maximal effect
# Method in brief: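 Seed MDA-kb2 at 3,000 cells/well; incubate 5 hr, 37C, 0% CO2. Add nilutamide to 3.0uM final, then pin compounds at 15 concentrations. Incubate 16 hr. Add CellTiter-Fluor at 15 hr, read fluorescence after 1 hr.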
# [2] = qHTS assay to identify small molecule agonists of the estrogen receptor beta (ER-beta) signaling pathway - cell viability counter screen (AID 1259380); note: nearly all actives have a fitted effect of over 30% in size; note: potency is the fitted concentration of half-maximal effect
# Method in brief: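 CellTiter-Glo read, 30 min RT, same wells as bla assay; cells ER-beta-UAS-bla HEK293T; 16 hr compound, 37C; medium 2% charcoal-stripped FBS.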
# [3] = molecular target: Androgen receptor (Homo sapiens) (UniProt P10275); test: qHTS assay to identify small molecule agonists of the androgen receptor (AR) signaling pathway in the presence of an antagonist (AID 1259381; calls by dose curve; note: nearly all actives have a fitted effect of over 15% in size; note: potency is the fitted concentration of half-maximal effect)
# Androgen receptor (Homo sapiens), sequence (P10275 whole entry, looked up): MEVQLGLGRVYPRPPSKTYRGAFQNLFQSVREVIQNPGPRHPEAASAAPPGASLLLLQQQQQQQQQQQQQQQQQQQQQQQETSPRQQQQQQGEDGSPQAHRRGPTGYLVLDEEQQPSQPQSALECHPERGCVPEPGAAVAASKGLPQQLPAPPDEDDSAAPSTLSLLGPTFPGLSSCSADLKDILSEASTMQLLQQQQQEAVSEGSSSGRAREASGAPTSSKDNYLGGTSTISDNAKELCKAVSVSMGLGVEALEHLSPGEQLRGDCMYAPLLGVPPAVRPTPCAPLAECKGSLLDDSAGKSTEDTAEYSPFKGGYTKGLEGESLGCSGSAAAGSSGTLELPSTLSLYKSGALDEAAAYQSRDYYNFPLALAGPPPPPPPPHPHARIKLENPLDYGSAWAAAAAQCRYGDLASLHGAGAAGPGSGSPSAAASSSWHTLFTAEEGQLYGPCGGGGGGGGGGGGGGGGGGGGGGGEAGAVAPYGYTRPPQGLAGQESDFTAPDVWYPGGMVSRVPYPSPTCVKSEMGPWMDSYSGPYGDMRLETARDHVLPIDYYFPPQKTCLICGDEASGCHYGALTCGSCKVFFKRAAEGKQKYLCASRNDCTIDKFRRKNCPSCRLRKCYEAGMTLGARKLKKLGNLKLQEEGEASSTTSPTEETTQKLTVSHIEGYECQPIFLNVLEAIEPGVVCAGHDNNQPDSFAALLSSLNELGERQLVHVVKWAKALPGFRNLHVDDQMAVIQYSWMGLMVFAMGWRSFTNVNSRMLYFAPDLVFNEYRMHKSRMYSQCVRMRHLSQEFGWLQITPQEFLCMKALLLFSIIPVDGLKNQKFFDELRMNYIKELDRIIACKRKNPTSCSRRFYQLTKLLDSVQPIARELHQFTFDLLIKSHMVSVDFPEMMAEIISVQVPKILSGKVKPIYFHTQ
# Method in brief: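 Test compounds at 15 concentrations were incubated for 16hr with MDA-kb2 reporter cells in presence of 3.0uM nilutamide (final). Signal: ONE-Glo luciferase luminescence.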
# [4] = qHTS assay to identify small molecule antagonists of the estrogen receptor beta (ER-beta) signaling pathway - cell viability counter screen (AID 1259382); note: nearly all actives have a fitted effect of over 55% in size; note: potency is the fitted concentration of half-maximal effect
# Method in brief: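 In this multiplexed counter screen, cells were seeded at 2,000 per well in medium with 2% charcoal-stripped FBS and incubated 6 hr before compound and 1nM final E2 were added. Sixteen hours later, ATP-based luminescence reported viability.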
# [5] = molecular target: Estrogen receptor (Homo sapiens) (UniProt P03372); test: qHTS assay to identify small molecule agonists of the estrogen receptor alpha (ER-alpha) signaling pathway in the presence of an antagonist (AID 1259383; calls by dose curve; note: nearly all actives have a fitted effect of over 15% in size; note: potency is the fitted concentration of half-maximal effect)
# Estrogen receptor (Homo sapiens), sequence (P03372 whole entry, looked up): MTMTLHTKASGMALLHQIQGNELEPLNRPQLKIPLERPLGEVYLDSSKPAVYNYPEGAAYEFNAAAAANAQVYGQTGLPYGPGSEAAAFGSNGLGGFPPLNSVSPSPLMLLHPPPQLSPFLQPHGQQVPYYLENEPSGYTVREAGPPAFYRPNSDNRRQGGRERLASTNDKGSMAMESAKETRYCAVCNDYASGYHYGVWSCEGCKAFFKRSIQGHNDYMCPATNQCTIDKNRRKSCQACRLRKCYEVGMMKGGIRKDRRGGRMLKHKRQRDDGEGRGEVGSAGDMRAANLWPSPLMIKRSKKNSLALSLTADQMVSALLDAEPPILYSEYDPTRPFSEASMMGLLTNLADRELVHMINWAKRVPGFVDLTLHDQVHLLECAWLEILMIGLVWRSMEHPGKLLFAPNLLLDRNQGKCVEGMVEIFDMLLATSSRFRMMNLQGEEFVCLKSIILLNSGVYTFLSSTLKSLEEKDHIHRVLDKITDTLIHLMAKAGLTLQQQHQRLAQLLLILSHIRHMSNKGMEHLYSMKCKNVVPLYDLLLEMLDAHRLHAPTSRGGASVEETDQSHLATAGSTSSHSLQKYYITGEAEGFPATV
# Method in brief: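 Stably transfected VM7Luc4E2 reporter cells, kept 5 days in charcoal-stripped serum, received ICI-182,780 at 10.0nM final before compound addition. Following 22hr incubation at 37C and 5% CO2, luciferase signal was read by luminescence.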
# [6] = qHTS assay to identify small molecule agonists or antagonists of the thyroid stimulating hormone receptor (TSHR) signaling pathway - wild type cell line counter screen (AID 1259384; calls by dose curve)
# Method in brief: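 Wild-type HEK293 cells were plated 18 h at 37 C/5% CO2, pin-dosed with compound plus Ro20-1724 medium, held 30 min at room temperature, then given cAMP-d2 and anti-cAMP-cryptate; fluorescence was read after 1 h. Fifteen concentrations, triplicate.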
# [7] = molecular target: Estrogen receptor beta (Homo sapiens) (UniProt Q92731); test: qHTS assay to identify small molecule antagonists of the estrogen receptor beta (ER-beta) signaling pathway (AID 1259378; active = well fitted inhibition curve with a large enough effect in the signal ratio in the repeat runs, not every such curve was filed as active; the % refers to the signal ratio; note: potency is the fitted concentration of half-maximal effect)
# Estrogen receptor beta (Homo sapiens), sequence (Q92731 whole entry, looked up): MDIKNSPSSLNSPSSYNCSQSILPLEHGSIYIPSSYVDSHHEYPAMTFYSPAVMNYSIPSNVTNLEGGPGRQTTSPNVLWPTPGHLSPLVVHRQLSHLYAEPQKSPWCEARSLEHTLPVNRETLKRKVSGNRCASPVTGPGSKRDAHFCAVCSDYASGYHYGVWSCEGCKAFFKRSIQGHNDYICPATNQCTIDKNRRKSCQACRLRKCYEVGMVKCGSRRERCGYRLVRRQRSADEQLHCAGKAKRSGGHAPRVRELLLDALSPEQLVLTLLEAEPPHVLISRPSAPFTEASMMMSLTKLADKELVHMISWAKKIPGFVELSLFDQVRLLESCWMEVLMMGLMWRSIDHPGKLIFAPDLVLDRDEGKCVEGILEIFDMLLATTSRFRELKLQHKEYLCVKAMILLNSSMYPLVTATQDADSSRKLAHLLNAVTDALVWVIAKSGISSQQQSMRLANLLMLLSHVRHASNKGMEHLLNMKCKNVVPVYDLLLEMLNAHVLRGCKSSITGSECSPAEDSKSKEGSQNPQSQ
# Method in brief: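 ER-beta-UAS-bla HEK293T (GripTite) cells in 2% charcoal-stripped FBS medium were preincubated 6 hr at 37C, dosed with compound, then stimulated with 1 nM E2 (final) for 16 hr; beta-lactamase reporter read by B/G FRET fluorescence after 2 hr substrate loading.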
# [8] = molecular target: Thyrotropin receptor (Homo sapiens) (UniProt P16473); test: qHTS assay to identify small molecule antagonists of the thyroid stimulating hormone receptor (TSHR) signaling pathway (AID 1259385; calls by dose curve; note: nearly all actives have a fitted effect of over 20% in size; note: potency is the fitted concentration of half-maximal effect)
# Thyrotropin receptor (Homo sapiens), sequence (P16473 whole entry, looked up): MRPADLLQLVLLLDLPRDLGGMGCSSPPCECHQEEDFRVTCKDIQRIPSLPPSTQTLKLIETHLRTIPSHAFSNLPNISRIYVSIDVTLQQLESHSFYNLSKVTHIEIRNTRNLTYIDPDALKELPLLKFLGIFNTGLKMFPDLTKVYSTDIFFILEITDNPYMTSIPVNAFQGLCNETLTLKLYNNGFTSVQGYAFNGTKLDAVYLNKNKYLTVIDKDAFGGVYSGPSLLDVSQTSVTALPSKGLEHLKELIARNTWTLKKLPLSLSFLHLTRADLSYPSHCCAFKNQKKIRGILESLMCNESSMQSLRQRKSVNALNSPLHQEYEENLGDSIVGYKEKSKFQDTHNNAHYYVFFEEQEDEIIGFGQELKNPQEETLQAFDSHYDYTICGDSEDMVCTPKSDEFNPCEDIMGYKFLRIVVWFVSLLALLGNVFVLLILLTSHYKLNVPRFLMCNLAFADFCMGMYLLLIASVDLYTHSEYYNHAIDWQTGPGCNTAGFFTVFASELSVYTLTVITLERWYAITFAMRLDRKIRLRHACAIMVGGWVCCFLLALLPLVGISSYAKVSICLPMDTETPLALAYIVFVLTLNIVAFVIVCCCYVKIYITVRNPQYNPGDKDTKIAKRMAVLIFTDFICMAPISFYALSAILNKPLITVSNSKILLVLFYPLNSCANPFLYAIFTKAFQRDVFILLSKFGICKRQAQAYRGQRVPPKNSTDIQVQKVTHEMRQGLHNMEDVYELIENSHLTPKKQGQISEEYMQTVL
# Method in brief: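 TSHR-HEK293 cells were plated and held 18 h at 37C/5% CO2, then given compound plus Ro20-1724 and stimulated with TSH at 1.5 ng/mL final. After 30 min at room temperature, cAMP was detected with cAMP-d2/anti-cAMP-cryptate (1 h) by fluorescence.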
# [9] = qHTS assay to identify small molecule agonists of the estrogen receptor alpha (ER-alpha) signaling pathway in the presence of an antagonist - cell viability counter screen (AID 1259386);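 note: cells exposed to compounds for 22 h at 37 °C before the viability read; nearly all actives have a fitted effect of over 30% in size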; note: potency is the fitted concentration of half-maximal effect
# Method in brief: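 Viability counter screen using VM7Luc4E2 (full-length ER-alpha, four ERE-luciferase). The cells were treated with compounds alongside ICI-182,780 10.0nM for 22hr, and live-cell protease fluorescence was quantified with CellTiter-Fluor.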
SMILES,Potency [1],Potency [2],Potency [3],Potency [4],Potency [5],outcome [6],Potency [7],Potency [8],Potency [9]
S=C=Nc1cccc2ccccc12,inactive,60.5 µM (active),inactive,67.9 µM (active),inactive,inactive,,,
CC(C)[C@H](C(=O)O[C@H](C#N)c1cccc(Oc2ccccc2)c1)c1ccc(Cl)cc1,inactive,,,inactive,,inactive,inactive,inactive,
N#Cc1c(-c2ccc(Cl)cc2)[nH]c(C(F)(F)F)c1Br,0.969 µM (active),24.3 µM (active),inactive,38.6 µM (active),inactive,inactive,,,
N#CCCSCCC#N,inactive,inactive,,inactive,inactive,,inactive,,inactive
FC(F)(F)c1cccc(C2=CCN(CCc3ccc4ccccc4c3)CC2)c1,inactive,,,inactive,,,inactive,,inactive
C[C@H]1O[C@@H](O[C@H]2[C@@H](O)C[C@H](O[C@H]3[C@@H](O)C[C@H](O[C@H]4CC[C@@]5(C)[C@H](CC[C@@H]6[C@@H]5CC[C@]5(C)[C@@H](C7=CC(=O)OC7)CC[C@]65O)C4)O[C@@H]3C)O[C@@H]2C)C[C@H](O)[C@@H]1O,inactive,43.5 nM (active) and 47.3 nM (active),inactive and 237 nM (active),30.8 nM (active) and 42.2 nM (active),inactive,inactive,,,inactive
C[C@]12Cc3nonc3C[C@@H]1CC[C@@H]1[C@@H]2CC[C@@]2(C)[C@H]1CC[C@]2(C)O,,26.6 µM (active),,,inactive,,18.8 µM (active),inactive,
CC1CCC(C(C)C)C(OC(=O)c2ccccc2N)C1 (configuration not stated),inactive,30.2 µM (active),,60.3 µM (active),inactive,inactive,8.51 µM (active),60.3 µM (active),
CS(=O)(=O)c1ccc(C(=O)C2C(=O)CCCC2=O)c([N+](=O)[O-])c1,inactive,,,,inactive,inactive,inactive,inactive,
CC(C)CC(C)Nc1ccc(Nc2ccccc2)cc1 (configuration not stated),,67.4 µM (active),,,inactive,,30.1 µM (active),,60.1 µM (active)
CCCCCCCCCCCCCCCCCCn1cc[n+](C)c1,21.6 µM (active),30.5 µM (active),inactive,30.5 µM (active),inactive,inactive,,inactive,60.8 µM (active)
C=CC(=O)OCC(COC(=O)C=C)(COC(=O)C=C)COC(=O)C=C,12.2 µM (active),7.7 µM (active),inactive,9.69 µM (active),inactive,inactive,,,13.7 µM (active)
CCOc1cc(C(C)(C)C)ccc1C1COC(c2c(F)cccc2F)=N1 (configuration not stated),inactive,18.6 µM (active),inactive,29.5 µM (active),inactive,,,,inactive
CC(C)(C)OO,inactive,inactive,inactive,inactive,,inactive,inactive,inactive,inactive
N#CSCSC#N,70.1 µM (active) and 67.9 µM (active),27.9 µM (active) and 27 µM (active),inactive,55.7 µM (active) and 48.1 µM (active),,inactive,,55.7 µM (active),
Oc1ccc(C(=C(Cl)Cl)c2ccc(O)cc2)cc1,inactive,68.5 µM (active),,68.5 µM (active),1.93 µM (active),inactive,3.43 µM (active),,
CC(C)CC(C)N (configuration not stated),inactive,inactive,,inactive,inactive,inactive,inactive,inactive,inactive
N#C/C=C/c1ccccc1,inactive,inactive,inactive,,inactive,,,,
C1CCC2CCCCC2C1 (configuration not stated),inactive,inactive,,inactive,inactive,,inactive,,inactive
Cn1[nH]nnc1=S,inactive,inactive,,,inactive,inactive,inactive,,inactive
CCC(C)(C)C(=O)OC1=C(c2ccc(Cl)cc2Cl)C(=O)OC12CCCCC2,inactive,inactive,inactive,inactive,inactive,inactive,,inactive,
CCCCCCCCCCBr,inactive,inactive,,,inactive,,inactive,,inactive
BrCC(Br)c1ccccc1 (configuration not stated),inactive,inactive,,inactive,inactive,inactive,inactive,inactive,inactive

SMILES,Potency [1],Potency [2],Potency [3],Potency [4],Potency [5],outcome [6],Potency [7],Potency [8],Potency [9]
CCCCCCCCc1ccc(O)cc1,inactive,15.4 µM (active),inactive,,,inactive,,inactive,
CC(=O)c1ccc(-c2ccccc2)cc1,inactive,inactive,inactive,inactive,inactive,inactive,,inactive,inactive
Cc1cc(N=Nc2ccccc2C)ccc1N,30.6 µM (active) and 34.4 µM (active),27.3 µM (active),,54.5 µM (active),,inactive,19.3 µM (active),,27.3 µM (active)
O=C(NC(=O)c1c(F)cccc1F)Nc1cc(Cl)c(OC(F)(F)C(F)F)c(Cl)c1,inactive,,inactive,inactive,inactive,inactive,inactive,inactive,inactive
FC(Cl)(Cl)Cl,inactive,inactive,inactive,inactive,,inactive,,inactive,inactive
CCOC(=O)c1ccccc1S(=O)(=O)NC(=O)Nc1nc(Cl)cc(OC)n1,inactive,inactive,inactive,inactive,inactive,,,inactive,inactive
Cc1ccc(OP(=O)(Oc2ccccc2)Oc2ccccc2)cc1,inactive,31.1 µM (active),inactive,,inactive,inactive,24.7 µM (active),inactive,inactive
C[C@@H]1O[C@@H](O[C@@H]2C=C3CC[C@@H]4[C@H](CC[C@]5(C)[C@@H](c6ccc(=O)oc6)CC[C@]45O)[C@@]3(C)CC2)[C@H](O)[C@H](O)[C@H]1O,inactive,0.0094 µM (active),0.0298 µM (active),,,,,0.298 µM (active),inactive
O=[N+]([O-])c1cc(C(F)(F)F)c(Cl)c([N+](=O)[O-])c1Cl,27.3 µM (active),27.3 µM (active),,30.6 µM (active),inactive,inactive,,61.1 µM (active),
C[C@@H]1O[C@@H](O[C@H]2C[C@@H](O)[C@]3(CO)[C@H]4[C@H](O)C[C@]5(C)[C@@H](C6=CC(=O)OC6)CC[C@]5(O)[C@@H]4CC[C@]3(O)C2)[C@H](O)[C@H](O)[C@H]1O,inactive,81.9 nM (active) and 94.4 nM (active),,46.1 nM (active) and 75 nM (active),inactive,,,,inactive
Cn1cc(C2=C(c3cn(C4CCN(Cc5ccccn5)CC4)c4ccccc34)C(=O)NC2=O)c2ccccc21,11.9 µM (active),inactive,,inactive,,inactive,,inactive,inactive
Cc1cc(SCc2sc(-c3ccc(C(F)(F)F)c(F)c3)nc2C)ccc1OCC(=O)O,inactive,15.4 µM (active),,13.7 µM (active),inactive,,,,inactive
COP(=O)(CCC(=O)NCO)OC,inactive,inactive,,inactive,inactive,inactive,,inactive,inactive
CNC(C)Cc1ccc2c(c1)OCO2 (configuration not stated),inactive,inactive,,inactive,inactive,,,inactive,inactive
CC(C)CCCCCCCOP(=O)(Oc1ccccc1)Oc1ccccc1,inactive,inactive,,inactive,inactive,,,inactive,inactive
CCCCCCCCCCCCCCCC[N+](C)(C)C,29.5 µM (active) and 48.6 µM (active) and 26.6 µM (active),9.34 µM (active) and 24.3 µM (active) and 11.9 µM (active),,23.5 µM (active) and 54.5 µM (active) and 23.7 µM (active),,inactive,,inactive,inactive
CC(=O)C(Cl)(Cl)Cl,20.9 µM (active),inactive,,inactive,inactive,,,,
CC(=O)Nc1ccc2c(c1)Cc1ccccc1-2,inactive,inactive,,inactive,8.77 µM (active),inactive,,,inactive
Oc1ccc(C2(c3ccc(O)cc3)c3ccccc3-c3ccccc32)cc1,34.4 µM (active),48.6 µM (active),,61.1 µM (active),inactive,inactive,,,
CC(=O)[O-].CC(=O)[O-].[Hg+2],10.9 µM (active),3.06 µM (active),,6.11 µM (active),,,,,21.7 µM (active)
CC(C)CC(C)(c1ccc(O)cc1)c1ccc(O)cc1,inactive,68.7 µM (active) and 61.1 µM (active),,54.6 µM (active) and 68.6 µM (active),,,,inactive,inactive
C[C@]12CC[C@H](O)C[C@H]1CC[C@@H]1[C@@H]2C[C@@H](O)[C@]2(C)[C@@H](C3=CC(=O)OC3)CC[C@]12O,inactive,1.09 µM (active),,0.77 µM (active),,,,,inactive
CN(C)C(=S)S,inactive,5.56 µM (active) and 1.21 µM (active) and 12.2 µM (active),,12.4 µM (active),,,,,inactive
